From PubChem BioAssay (Tox21)
Inconclusive results are not listed. Calls of active or inactive are those of the source. Unless noted, calls come from the whole dose curve; as a rule, active = well fitted curve in the direction sought with a large enough effect in the repeat runs; inconclusive = weak or mixed curves; inactive = no such curve, though single readings can be large; an effect the other way counts as inactive or inconclusive.

Tests used:
[1] = molecular target: Peroxisome proliferator-activated receptor delta (Homo sapiens) (UniProt Q03181); assay: qHTS assay to identify small molecule agonists of the peroxisome proliferator-activated receptor delta (PPARd) signaling pathway (AID 743212; calls by dose curve)
Method in brief: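 HEK293H UAS-bla reporter cells, human PPARd system; compounds delivered in DMSO after 5 h plating, then at 37 C. Beta-lactamase FRET read, 2 h RT substrate step.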

[2] = qHTS assay to identify small molecule antagonists of the peroxisome proliferator-activated receptor delta (PPARd) signaling pathway - cell viability counter screen (AID 743213); note: nearly all actives have a fitted effect of over 50% in size
Method in brief: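 HEK293H PPARd UAS-bla cells, 5 h pre-incubation, compound + L165041 300 nM final, 17 h 37 C; B/G FRET substrate 2 h RT; then CellTiter-Glo 30 min RT, luminescence.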

[3] = molecular target: Peroxisome proliferator-activated receptor delta (Homo sapiens) (UniProt Q03181); assay: qHTS assay to identify small molecule antagonists of the peroxisome proliferator-activated receptor delta (PPARd) signaling pathway (AID 743215; active = well fitted inhibition curve with a large enough effect in the signal ratio in the repeat runs, not every such curve was filed as active; the % refers to the signal ratio;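 note: cells stimulated with agonist L165041 at 300 nM final during compound exposure; series mostly up to about 62 µM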)
Method in brief: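 With L165041 present at 300 nM final, compounds were incubated 17 h at 37 C on PPARd UAS-bla HEK293H cells. A FRET-based beta-lactamase substrate was then applied for 2 h at room temperature and fluorescence intensity recorded.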

[4] = qHTS assay to identify small molecule antagonists of the farnesoid-X-receptor (FXR) signaling pathway - cell viability counter screen (AID 743221; active = well fitted cell-killing curve with a large enough effect in the repeat runs, not every such curve was filed as active; note: nearly all actives have a fitted effect of over 50% in size)
Method in brief: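 Quantitative HTS of the Tox21 10K library run in parallel with the beta-lactamase reporter read. HEK 293T cells carrying a UAS-driven bla reporter got compound and 50 uM CDCA (final) for 16 h; ATP-based luminescence followed.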

[5] = molecular target: Vitamin D3 receptor (Homo sapiens) (UniProt P11473); assay: qHTS assay to identify small molecule antagonists of the vitamin D receptor (VDR) signaling pathway (AID 743223; active = well fitted inhibition curve with a large enough effect in the signal ratio in the repeat runs, not every such curve was filed as active; the % refers to the signal ratio)
Method in brief: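 Fluorescence from LiveBLAzer B/G FRET substrate, read after 2 h at room temperature, reflects beta-lactamase reporter activity in VDR-bla cells treated 16 h at 37C with compounds and agonist 1alpha,25-dihydroxyvitamin D3 (3 nM final).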

[6] = qHTS assay to identify small molecule agonists of the vitamin D receptor (VDR) signaling pathway - cell viability counter screen (AID 743224); note: series mostly up to about 63 µM; nearly all actives have a fitted effect of over 50% in size
Method in brief: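 Here cell health was gauged by luminescent ATP detection (CellTiter-Glo, 30 min RT) in VDR-bla cells that had been incubated with test compounds for 16 h at 37C and 5% CO2.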

[7] = molecular target: Bile acid receptor (Homo sapiens) (UniProt Q96RI1); assay: qHTS assay to identify small molecule antagonists of the farnesoid-X-receptor (FXR) signaling pathway (AID 743217; active = well fitted inhibition curve with a large enough effect in the signal ratio in the repeat runs, not every such curve was filed as active; the % refers to the signal ratio)
Method in brief: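 In this cell-based antagonist screen, inhibition of CDCA-driven (50 uM final) UAS-beta-lactamase expression in HEK 293T cells was measured by FRET fluorescence following 16 h compound exposure at 37 °C.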

[8] = qHTS assay to identify small molecule agonists of the farnesoid-X-receptor (FXR) signaling pathway - cell viability counter screen (AID 743218); note: nearly all actives have a fitted effect of over 45% in size
Method in brief: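 After 16 h at 37 C with test compounds, FXR-bla HEK 293T cells were given LiveBLAzer B/G substrate for 2 h at RT and then CellTiter-Glo; luminescence was taken after 30 min.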

[9] = molecular target: Bile acid receptor (Homo sapiens) (UniProt Q96RI1); assay: qHTS assay to identify small molecule agonists of the farnesoid-X-receptor (FXR) signaling pathway (AID 743220; active = well fitted activation curve with a large enough effect in the signal ratio in the repeat runs, not every such curve was filed as active; the % refers to the signal ratio)
Method in brief: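 Beta-lactamase reporter under UAS control in GeneBLAzer FXR HEK 293T cells (5000/well) measured with LiveBLAzer FRET substrate after 2 h at room temperature. Compound exposure lasted 16 h at 37C.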

[10] = molecular target: Vitamin D3 receptor (Homo sapiens) (UniProt P11473); assay: qHTS assay to identify small molecule agonists of the vitamin D receptor (VDR) signaling pathway (AID 743222; calls by dose curve)
Method in brief: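 VDR-bla cells were seeded, left 4 h, treated with compounds in DMSO for 16 h, incubated 2 h at RT with B/G FRET substrate, and read for fluorescence.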

Measured: outcome

Peroxisome proliferator-activated receptor delta (Homo sapiens), sequence (Q03181 whole entry, looked up): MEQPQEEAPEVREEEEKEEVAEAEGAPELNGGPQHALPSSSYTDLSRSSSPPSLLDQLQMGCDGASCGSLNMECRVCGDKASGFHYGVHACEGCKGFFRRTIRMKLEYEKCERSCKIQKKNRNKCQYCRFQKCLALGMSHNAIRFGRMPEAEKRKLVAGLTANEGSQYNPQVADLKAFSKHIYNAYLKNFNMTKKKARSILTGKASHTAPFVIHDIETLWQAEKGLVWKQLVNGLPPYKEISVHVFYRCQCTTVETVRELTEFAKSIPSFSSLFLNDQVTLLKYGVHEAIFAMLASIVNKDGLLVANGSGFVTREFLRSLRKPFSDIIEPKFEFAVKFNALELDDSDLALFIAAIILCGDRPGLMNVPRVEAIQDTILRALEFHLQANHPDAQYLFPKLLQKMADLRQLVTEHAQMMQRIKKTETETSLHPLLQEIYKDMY
Vitamin D3 receptor (Homo sapiens), sequence (P11473 whole entry, looked up): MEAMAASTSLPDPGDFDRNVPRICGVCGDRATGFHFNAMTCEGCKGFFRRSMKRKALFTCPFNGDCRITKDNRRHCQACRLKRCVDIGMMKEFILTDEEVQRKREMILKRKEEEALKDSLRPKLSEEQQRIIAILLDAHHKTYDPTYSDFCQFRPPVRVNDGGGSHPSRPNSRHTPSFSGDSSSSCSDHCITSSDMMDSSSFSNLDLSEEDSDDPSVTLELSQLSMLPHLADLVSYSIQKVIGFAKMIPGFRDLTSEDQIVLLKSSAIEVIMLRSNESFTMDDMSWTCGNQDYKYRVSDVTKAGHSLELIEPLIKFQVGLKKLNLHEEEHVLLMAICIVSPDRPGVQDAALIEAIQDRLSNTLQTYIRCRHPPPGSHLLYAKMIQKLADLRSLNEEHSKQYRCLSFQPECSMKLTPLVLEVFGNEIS
Bile acid receptor (Homo sapiens), sequence (Q96RI1 whole entry, looked up): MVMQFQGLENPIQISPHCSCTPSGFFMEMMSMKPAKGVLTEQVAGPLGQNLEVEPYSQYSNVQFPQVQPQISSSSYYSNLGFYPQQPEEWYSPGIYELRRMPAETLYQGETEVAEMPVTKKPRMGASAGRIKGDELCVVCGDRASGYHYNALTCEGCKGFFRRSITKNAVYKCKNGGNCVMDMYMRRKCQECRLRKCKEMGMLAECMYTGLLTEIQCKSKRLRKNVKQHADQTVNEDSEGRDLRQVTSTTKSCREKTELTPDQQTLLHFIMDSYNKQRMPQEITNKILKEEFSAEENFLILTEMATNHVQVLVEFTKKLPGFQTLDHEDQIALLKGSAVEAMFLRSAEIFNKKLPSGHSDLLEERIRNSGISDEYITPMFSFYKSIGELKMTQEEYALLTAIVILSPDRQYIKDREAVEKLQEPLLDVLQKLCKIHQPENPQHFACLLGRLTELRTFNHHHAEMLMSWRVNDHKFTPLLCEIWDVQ

N#Cc1ccccc1C#N
inactive: [1] | [2] | [3] | [4] | [5] | [6]

CCCCCCCCCCCC(C)=O
not listed: [3] | [5]
inactive: all other assays above

CC(=O)Oc1ccc(C(C)=O)cc1
not listed: [2] | [5] | [8]
inactive: all other assays above

CCCCCC(CC)OC(=O)CCCOc1ccc(Cl)cc1Cl (stereo not given)
not listed: [7] | [8] | [9]
inactive: all other assays above

Cc1ccc(OC(=O)CC(C)C)cc1
inactive: [1] | [2] | [7] | [8] | [9]

N[C@H]1C(O)O[C@H](CO)[C@@H](O)[C@@H]1O (stereo not given in full)
not listed: [7] | [8] | [9]
inactive: all other assays above

C=C(C)C(=O)OCCCC
inactive: [1] | [2] | [3] | [4] | [6]

O=C(c1ccccc1)c1cccc(O)c1
not listed: [3] | [7] | [9]
inactive: all other assays above

CC(C)(C)C(=O)NCCCC(=O)O
not listed: [7] | [8] | [9]
inactive: all other assays above

C=CC(=O)OCC[N+](C)(C)C
not listed: [2] | [8]
inactive: all other assays above

CC(=O)c1ccc2ccc3ccccc3c2c1
not listed: [3] | [8]
inactive: all other assays above

CCCC[O][Al]([O]CCCC)[O]CCCC
not listed: [3] | [5]
inactive: all other assays above

CC(=O)Nc1ccc(S(=O)(=O)Nc2cc(C)on2)cc1
not listed: [3]
inactive: all other assays above

Cc1cc(C)c(N)c(Cl)c1
not listed: [7] | [8] | [9]
inactive: all other assays above

CCCCN=C(N)N=C(N)N
inactive: [1] | [2] | [3] | [4] | [6]

C[Si](C)(C)O[Si](O)(O)O
not listed: [3] | [6] | [10]
inactive: all other assays above

C=CCCCCCCCCCCCCCC
not listed: [7] | [8] | [9]
inactive: all other assays above

C=CCN(CC=C)CC=C
inactive: [1] | [2] | [8] | [4] | [10] | [6]

CC(C)(Sc1cc(C(C)(C)C)c(O)c(C(C)(C)C)c1)Sc1cc(C(C)(C)C)c(O)c(C(C)(C)C)c1
not listed: [7] | [8] | [9]
inactive: all other assays above

C/C(Cl)=C/CCl
inactive: [1] | [3] | [7] | [9] | [4] | [6]

CC(C)(C)c1ccc(N)cc1
inactive: [1] | [2] | [3] | [4] | [10] | [6]

CCCCCC(=O)CC
not listed: [3]
inactive: all other assays above

Cc1ccc(O)c(C(=O)c2ccccc2)c1
inactive: [1] | [2] | [3] | [4] | [10] | [6]

CC(C)CC(O)Cc1ccccc1 (stereo not given)
inactive: [1] | [2] | [3] | [4] | [10] | [6]

CCCCCCCCCCCCCC(=O)OCC
inactive: [1] | [2] | [4] | [10] | [5] | [6]

NNC(=O)CCCCC(=O)NN
not listed: [3]
inactive: all other assays above

CCCCCCCOC(C)=O
inactive: [1] | [2] | [3] | [4] | [10] | [6]

COC(C)(C)CC(C)=O
not listed: [2] | [5] | [8]
inactive: all other assays above

CC[C@@]1(c2ccccc2)NC(=O)N(C)C1=O
not listed: [3] | [5]
inactive: all other assays above
